± gives the standard deviation of the averaged measurements. The full ranking holds about 3,800 compounds; the median of “cell shape (eccentricity) Z-score vs DMSO control” is about 1.1, and the lowest 2% start at about -4.7. The list comes from a sample in which the lowest values are over-represented; it also holds similar structures and randomly drawn compounds.
Each molecule was assayed on human monocyte-derived macrophages (M0) (assay: cell shape (eccentricity) Z-score vs DMSO control; higher = more elongated, M2-like morphology). Conditions: 20 µM; 24 h; macrophage state: M0 (M-CSF).
Procedure: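 Primary human monocyte-derived macrophages (M-CSF differentiated, pooled from 4 donors, 5000 cells/well in 384-well plates) were treated with each compound at 20 uM for 24 h, then fixed and stained with phalloidin/DAPI and imaged on an Opera Phenix (6 fields, about 1000 cells/well). Cell eccentricity was measured with CellProfiler, and a Z-score (t-test) was computed against 4 DMSO control wells in the same row. Negative values mean round (M1-like) cells and positive values mean elongated (M2-like) cells; the paper's hit cutoffs are Z <= -4 (M1) and Z >= 6 (M2). Scale: negative = round, M1-like.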

Q: With COc1ccc2c(c1)[nH]c1c(C)nccc12 as the molecule, how does the “cell shape (Z-score)” value read?
A: -5.5

Q: CCCN(CCC)C1CCc2c(OC)cccc2C1C (stereo not given) was tested. Which “cell shape (Z-score)” value did it give?
A: 4.87

Q: C(=C\c1ccccc1)/CN1CCN(CCOC(c2ccccc2)c2ccccc2)CC1 was tested. Which “cell shape (Z-score)” value did it give?
A: -5.62

Q: O=c1[nH]c2ccccc2n1C1CCN(CCCC(c2ccc(F)cc2)c2ccc(F)cc2)CC1 was tested. Which “cell shape (Z-score)” value did it give?
A: -6.33

Q: For CC1=CC(=O)c2c(O)cccc2C1=O, which “cell shape (Z-score)” value is on record?
A: -4.68

Q: Which “cell shape (Z-score)” value does the source give for Fc1ccc(C(OCCN2CCN(CCCc3ccccc3)CC2)c2ccc(F)cc2)cc1 here?
A: -0.302

Q: How did the “cell shape (Z-score)” value turn out when O=C1Nc2ccccc2C2(CCN(CCc3ccc(C(F)(F)F)cc3)CC2)O1 was run?
A: -0.107

Q: Which “cell shape (Z-score)” value does the source give for O=c1[nH]c2ccccc2n1CCCN1CCC(n2c(=O)[nH]c3cc(Cl)ccc32)CC1 here?
A: -1.03

Q: With CC(C)CC1C(=O)N2CCC[C@H]2C2(O)O[C@](NC(=O)C3C=C4c5cccc6[nH]c(Br)c(c56)C[C@H]4N(C)C3)(C(C)C)C(=O)N12 (stereo not given in full) as the molecule, how does the “cell shape (Z-score)” value read?
A: 4.71

Q: With CN1c2ccccc2C(NCCCCCCC(=O)O)c2ccc(Cl)cc2S1(=O)=O (stereo not given) as the molecule, how does the “cell shape (Z-score)” value read?
A: 0.787

Q: C=CCN1C[C@H](C)N([C@H](c2ccc(C(=O)N(CC)CC)cc2)c2cccc(O)c2)C[C@H]1C was tested. Which “cell shape (Z-score)” value did it give?
A: 1.38

Q: With CN(C)C(=O)Oc1cc(OC(=O)N(C)C)cc(C(O)CNC(C)(C)C)c1 (stereo not given) as the molecule, how does the “cell shape (Z-score)” value read?
A: 2.11

Q: How did the “cell shape (Z-score)” value turn out when CN([N+][O-])c1cc(O)ccc1O was run?
A: -4.54

Q: With CCOC(=O)c1ncn2c1CN(C)C(=O)c1cc(N=[N+]=[N-])ccc1-2 as the molecule, how does the “cell shape (Z-score)” value read?
A: 2.52

Q: With O=C1c2ccccc2C(=O)c2ccccc21 as the molecule, how does the “cell shape (Z-score)” value read?
A: 1.99

Q: COc1ccc2c3c([nH]c2c1)[C@H](CC(C)C)N1C(=O)[C@H](CCC(=O)OC(C)(C)C)NC(=O)[C@@H]1C3 was tested. Which “cell shape (Z-score)” value did it give?
A: 9.45

Q: Which “cell shape (Z-score)” value does the source give for O=C(Cc1ccc(Cl)c(Cl)c1)N1CCCCC1CN1CCCC1 (stereo not given) here?
A: -0.746

Q: Which “cell shape (Z-score)” value does the source give for CC(=O)O[C@@H](c1nc2ccccc2c(=O)n1[C@@H]1C[C@@]2(OC1=O)c1ccccc1N1C(=O)[C@H](C)N(O)[C@@H]12)C(C)C here?
A: 2.14

Q: Which “cell shape (Z-score)” value does the source give for Cc1c(C(=O)c2cccc3ccccc23)c2cccc3c2n1[C@@H](CN1CCOCC1)CO3 here?
A: 3.85

Q: How did the “cell shape (Z-score)” value turn out when COc1cc2c(c(OC)c1OC)-c1ccc(OC)c(=O)cc1C(NC(C)=O)CC2 (stereo not given) was run?
A: 8.73

Q: For CC(=O)O[C@@H]1C[C@@]2(C)[C@H](c3ccoc3)C[C@H]3O[C@]32[C@]2(C)C(=O)C(=O)C3C(C)(C)C(=O)C=C[C@]3(C)C12 (stereo not given in full), which “cell shape (Z-score)” value is on record?
A: -3.62

Q: For C[C@@]12C[C@@H](c3ccoc3)OC(=O)C1CC[C@]1(C)[C@H]2[C@H]2C=C[C@]1(O)C(=O)O2 (stereo not given in full), which “cell shape (Z-score)” value is on record?
A: -0.795

Q: For CC(C)c1c(CN(C)C(C)Cc2ccccc2)n(C)n(-c2ccccc2)c1=O (stereo not given), which “cell shape (Z-score)” value is on record?
A: 2.2

Q: Which “cell shape (Z-score)” value does the source give for CCCCC/C=C\C/C=C\C/C=C\C/C=C\CCCC(=O)NCc1ccc(O)c(OC)c1 here?
A: -0.144

Q: With CC(C)[C@]12O[C@H]1[C@@H]1O[C@]13[C@]1(O[C@H]1CC1C4=C(CC[C@@]13C)C(=O)OC4)[C@@H]2O (stereo not given in full) as the molecule, how does the “cell shape (Z-score)” value read?
A: 8.48

Q: How did the “cell shape (Z-score)” value turn out when N#CC(C#N)=Cc1cc(O)c(O)c([N+](=O)[O-])c1 was run?
A: -0.026

Q: Which “cell shape (Z-score)” value does the source give for CN1C[C@H](C(=O)N[C@]2(C)O[C@@]3(O)[C@@H]4CCCN4C(=O)[C@H](Cc4ccccc4)N3C2=O)C[C@@H]2c3cccc4[nH]cc(c34)C[C@H]21 here?
A: 3.57

Q: For CC(C)(O)CCC(=O)[C@](C)(O)[C@H]1[C@H](O)C[C@@]2(C)[C@@H]3CC=C4C(C=C(O[C@@H]5O[C@H](CO)[C@@H](O)[C@H](O)[C@H]5O)C(=O)C4(C)C)[C@]3(C)C(=O)C[C@]12C (stereo not given in full), which “cell shape (Z-score)” value is on record?
A: 1.51

Q: C[C@H]1O[C@@H](O[C@H]2CC[C@]3(CO)C4CC[C@]5(C)[C@@H](C6=CC(=O)OC6)CC[C@]5(O)C4CC[C@H]3C2)[C@H](O)[C@H](O)[C@@H]1O (stereo not given in full) was tested. Which “cell shape (Z-score)” value did it give?
A: 1.31

Q: With CCCn1c(C)c(C(=O)c2cccc3ccccc23)c2ccccc21 as the molecule, how does the “cell shape (Z-score)” value read?
A: 1.57

Q: Which “cell shape (Z-score)” value does the source give for Cc1c([N+](=O)[O-])oc2ccc3ccccc3c12 here?
A: -0.364

Q: With CC(C)(O)c1cc(O)c2c(c1)CCC1C(C)(C(=O)O)CCCC21C (stereo not given) as the molecule, how does the “cell shape (Z-score)” value read?
A: 0.93

Q: C[C@]12CCC3C(CC[C@]4(O)C[C@@H](O)CC[C@]34C=O)[C@@]1(O)CCC2C1=CC(=O)OC1 (stereo not given in full) was tested. Which “cell shape (Z-score)” value did it give?
A: -3.05

Q: How did the “cell shape (Z-score)” value turn out when CN1CCc2cc3c(cc2[C@H]1C1OC(=O)c2c1ccc1c2OCO1)OCO3 (stereo not given in full) was run?
A: 0.327

Q: c1ccc2c(c1)[I+]c1ccccc1-2 was tested. Which “cell shape (Z-score)” value did it give?
A: -7.52

Q: Which “cell shape (Z-score)” value does the source give for C=C[C@H]1C[N@@]2CC[C@H]1C[C@H]2[C@H](O)c1ccnc2ccccc12 here?
A: 2.46

Q: For Cc1ccc2c(c1)Cc1c(C(=O)NC3CCCCC3)nn(-c3ccc(Cl)cc3Cl)c1-2, which “cell shape (Z-score)” value is on record?
A: 2.43

Q: Which “cell shape (Z-score)” value does the source give for CC1(C)C(=O)C=C[C@@]2(C)C1C[C@@H](O)[C@]1(C)C2CC[C@@]2(C)[C@H](c3ccoc3)OC(=O)[C@H]3O[C@]321 (stereo not given in full) here?
A: 1.86

Q: For COc1cc(Br)c(OC)c2c1C(CN)C2 (stereo not given), which “cell shape (Z-score)” value is on record?
A: -4.96

Q: With CC(C)(O)/C=C/C(=O)[C@](C)(O)C1[C@H](O)C[C@@]2(C)C3CC=C4C(CC(=O)C(=O)C4(C)C)[C@]3(C)C(=O)C[C@]12C (stereo not given in full) as the molecule, how does the “cell shape (Z-score)” value read?
A: -23.9

Q: With CC(=O)O[C@@H]1CC2C(C)(C)C(=O)C=C[C@]2(C)C2CC[C@]3(C)C(=CC(=O)O[C@H]3c3ccoc3)[C@@]21C (stereo not given in full) as the molecule, how does the “cell shape (Z-score)” value read?
A: -6.06

Q: For CC(=Cc1csc(C)n1)[C@H]1C[C@@H]2O[C@]2(C)CCC[C@H](C)[C@H](O)[C@@H](C)C(=O)C(C)(C)[C@@H](O)CC(=O)O1, which “cell shape (Z-score)” value is on record?
A: 0.111

Q: Which “cell shape (Z-score)” value does the source give for C=C1[C@@H](C)[C@H]2[C@H](Cc3ccccc3)NC(=O)[C@]23OC(=O)/C=C/[C@H](O)CCC[C@@H](C)C/C=C/[C@H]3[C@@H]1O here?
A: -24.4

Q: CC(N)Cn1ccc2cc(F)c(Cl)cc21 (stereo not given) was tested. Which “cell shape (Z-score)” value did it give?
A: 0.211

Q: With c1ccc(CCCN2CCN(CCOC(c3ccccc3)c3ccccc3)CC2)cc1 as the molecule, how does the “cell shape (Z-score)” value read?
A: 4.69

Q: How did the “cell shape (Z-score)” value turn out when CO[C@@H]1[C@H](O)[C@@H](O[C@@H]2C[C@H]3CC[C@@H]4C(CC[C@]5(C)[C@@H](C6=CC(=O)OC6)CC[C@]45O)[C@@]3(C)[C@H](O)C2)O[C@H](C)[C@@H]1O[C@@H]1O[C@H](CO)[C@@H](O)[C@H](O)[C@H]1O (stereo not given in full) was run?
A: -2.59 ± 0.87

Q: For Clc1ccc(C(OCCN2CCCCC2)c2ccccc2)cc1 (stereo not given), which “cell shape (Z-score)” value is on record?
A: 9.16

Q: O=C1NCN(c2ccccc2)C12CCN(CCCOc1ccc(F)cc1)CC2 was tested. Which “cell shape (Z-score)” value did it give?
A: 1.17

Q: CC12C(=O)OC(=O)C1(C)C1CCC2O1 (stereo not given) was tested. Which “cell shape (Z-score)” value did it give?
A: -12.8

Q: C=CCC1(C(C)CCC)C(=O)N=C(S)NC1=O (stereo not given) was tested. Which “cell shape (Z-score)” value did it give?
A: 2.85

Q: Which “cell shape (Z-score)” value does the source give for C/C=C/c1ccc2c(c1)OCO2 here?
A: 2.7

Q: For Cc1c(C(=O)c2cccc3ccccc23)c2cccc3c2n1[C@H](CN1CCOCC1)CO3, which “cell shape (Z-score)” value is on record?
A: -5.15

Q: CC(=O)O[C@H]1C[C@@H](OC(C)=O)C(C)(C)C2C[C@@H](OC(C)=O)[C@]3(C)C(CC[C@@]4(C)[C@H](c5ccoc5)C(=O)[C@H]5O[C@]543)[C@]21C (stereo not given in full) was tested. Which “cell shape (Z-score)” value did it give?
A: 0.275

Q: O=c1ccc2cc(O[C@@H]3O[C@H](CO)[C@@H](O)[C@H](O)[C@H]3O)c(O)cc2o1 was tested. Which “cell shape (Z-score)” value did it give?
A: 2.48

Q: With Fc1ccc(C(OCCN2CCN(CC=Cc3ccccc3)CC2)c2ccc(F)cc2)cc1 as the molecule, how does the “cell shape (Z-score)” value read?
A: -4.91

Q: For C(=Cc1ccccc1)CN1CCN(CCOC(c2ccccc2)c2ccccc2)CC1, which “cell shape (Z-score)” value is on record?
A: 1.98

Q: How did the “cell shape (Z-score)” value turn out when CCNC(=O)C1OC(n2cnc3c(N)ncnc32)C(O)C1O (stereo not given) was run?
A: 4.21

Q: How did the “cell shape (Z-score)” value turn out when COc1ccc2c(c1O)-c1cc(O)cc3c1[C@@H](C2)N(C)CC3 was run?
A: 0.611

Q: How did the “cell shape (Z-score)” value turn out when C[C@H]1O[C@@H](O[C@H]2CC[C@]3(CO)C4CC[C@]5(C)[C@@H](C6=CC(=O)OC6)CC[C@]5(O)[C@@H]4CC[C@H]3C2)[C@H](O)[C@H](O)[C@@H]1O[C@@H]1O[C@H](CO)[C@@H](O)[C@H](O)[C@H]1O (stereo not given in full) was run?
A: -6

Q: How did the “cell shape (Z-score)” value turn out when CC[C@@H](C(=O)[C@@H](C)[C@@H](O)[C@H](C)[C@@H]1O[C@@H]([C@@H](CC)C(=O)O)CC[C@@H]1C)[C@H]1OC2(C=C[C@@H](O)[C@]3(CC[C@@](C)(C4CC[C@](O)(CC)[C@H](C)O4)O3)O2)[C@H](C)C[C@@H]1C (stereo not given in full) was run?
A: 1.16

Q: For c1cncc(C2=NCCC2)c1, which “cell shape (Z-score)” value is on record?
A: 0.998

Q: With CC(C)(C)c1cc(C=C(C#N)C#N)cc(C(C)(C)C)c1O as the molecule, how does the “cell shape (Z-score)” value read?
A: -0.65

Q: For O=C(N[C@H]1CN2CCC1CC2)c1ccc(Cl)cc1, which “cell shape (Z-score)” value is on record?
A: 1.37

Q: How did the “cell shape (Z-score)” value turn out when COc1cc([C@@H]2c3cc4c(cc3[C@H](OC(C)=O)[C@H]3COC(=O)[C@H]23)OCO4)cc(OC)c1OC was run?
A: 9.18

Q: With CC(C)NCC(O)c1ccc(N)c(C#N)c1 (stereo not given) as the molecule, how does the “cell shape (Z-score)” value read?
A: -0.285
